Source: PubChem BioAssay
Tg IFNy HTS – inhibitors of Toxoplasma gondii growth with IFN-gamma. Toxoplasma gondii growth in IFN-gamma-treated host cells; hits give low values. activity change, negative = inhibition, % (test concentration not listed). 3.8% of 69,000 active. AID 1259416; in the data active means activity change below about -70%, passing the limit was not always enough;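 further: host cells are HeLa cells infected with Toxoplasma gondii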
Numbers stand for hits; i = inactive; ! = repeats disagree. Only a selection was taken, and hits are over-represented in it overall.

SMILES	Tg IFNy HTS
CNC(=O)C1CC2CN(Cc3ccncc3)CC1O2 (stereo not given)	i
O=C(Nc1ccncc1)C(=O)c1cn(Cc2ccc(Cl)cc2)c2ccccc12	-78
COC(=O)C[C@@](O)(CCC(C)(C)O)C(=O)O[C@@H]1C(OC)=C[C@]23CCCN2CCc2cc4c(cc2[C@@H]13)OCO4	-84
Cc1ccc(NC(=O)c2c(O)c3cccnc3n(Cc3ccccc3)c2=O)cc1C	i
O=C(NCc1ccc2c(c1)OCO2)c1c(O)c2cccnc2n(Cc2ccccc2)c1=O	-77
Cc1cnc(C(=O)N2C[C@H]3CNC[C@H]3C2)cn1	i
CCCOC1CCCN(C2CCN(C)CC2)C1 (stereo not given)	i
O=C(O)COc1ccc(Cl)cc1Cl	i
C[C@]12CC[C@H](OC3OC(O)C(O)C(O)C3O)C=C1CCC1C2CC[C@]2(C)[C@@H](c3ccc(=O)oc3)CC[C@]12O (stereo not given in full)	-80
C[C@]12CCC3[C@@H](CC[C@@H]4C[C@H](O)CC[C@]34C)[C@@H]1CCC2=O (stereo not given in full)	i
Cn1cc(C(=O)C(=O)N[C@H]2CN3CCC2CC3)c2ccccc21	-79.7!
Cc1cccc(C)c1NC(=O)c1cc2cccnc2n(Cc2ccc(Cl)cc2)c1=O	i
O=C(NCc1ccc(F)cc1F)c1c(O)c2cccnc2n(Cc2ccccc2)c1=O	-104
CN1CCc2cc(O)cc3c2[C@H]1Cc1ccc(O)c(O)c1-3	i
C=CCN1CCCC12CCCN(C(=O)Cc1ccsc1)C2 (stereo not given)	i
O=C1CC(c2ccncc2)C2(CCNCC2)N1 (stereo not given)	i
O=C(Nc1cccc(F)c1)c1c(O)c2cccnc2n(Cc2ccccc2)c1=O	i
Cc1cc(N2CCC3(CC2)CC(C(=O)O)N(C)C3)nc(N)n1 (stereo not given)	i
O=C(Nc1cc(F)ccc1F)c1c(O)c2cccnc2n(Cc2ccccc2)c1=O	i
COCc1cncc2c1CCN(CC(C)C)C2	i
CC1(C)C2CC(=O)[C@]3(C)C(CC[C@@]4(C)[C@H](c5ccoc5)OC(=O)[C@H]5O[C@]543)[C@@]2(C)C(=O)C[C@H]1O (stereo not given in full)	i
O=C(NCC1CCCO1)c1cc2cccnc2n(Cc2ccccc2)c1=O (stereo not given)	i
O=S(=O)(C1CC1)N1CCO[C@H]2CCN(Cc3ccccn3)C[C@H]21	i
Cc1ccccc1NC(=O)CC(=O)N1C[C@H]2C[C@@H](C1)c1cccc(=O)n1C2	i
CSc1ccccc1NC(=O)c1cc2cccnc2n(Cc2ccccc2)c1=O	i
SMILES	Tg IFNy HTS
COCc1cncc2c1CCN(S(=O)(=O)C1CC1)C2	i
CCOc1ccc(/C=C/C(=O)C2C(=O)NC34CCCCC3C2c2ccccc2O4)cc1OC (stereo not given)	-80
O=C(Nc1ccc(F)cc1F)c1c(O)c2cccnc2n(Cc2ccccc2)c1=O	i
C[C@@H]1O[C@@H](O[C@H]2CC[C@]3(C=O)C4CC[C@]5(C)[C@@H](C6=CC(=O)OC6)CC[C@]5(O)C4CC[C@]3(O)C2)[C@H](O)[C@H](O)[C@H]1O (stereo not given in full)	i
CC(C)N1C[C@@H]2OCC[C@@H]2[C@H](C(=O)NCc2cccnc2)C1	i
CCc1cnc(C)nc1N(C)Cc1cnc(NC)nc1	i
O=C(NC1CCCC1)c1cc2cccnc2n(Cc2ccccc2F)c1=O	i
CC(C)N1C(=O)C2(CCN(C3CCOC3)CC2)c2ccccc21 (stereo not given)	i
C/C1=C/C[C@@H](/C(C)=C/c2csc(C)n2)OC(=O)C[C@H](O)C(C)(C)C(=O)[C@H](C)[C@@H](O)[C@@H](C)CCC1	i
Cc1cc(Br)ccc1NC(=O)c1cc2cccnc2n(Cc2ccccc2F)c1=O	i
CCN(CC)CCNC(=O)c1cc2cccnc2n(Cc2ccccc2)c1=O	i
C[C@]12CCC3C(CC[C@]4(O)C[C@@H](O)CC[C@]34C=O)[C@@]1(O)CCC2C1=CC(=O)OC1 (stereo not given in full)	-84!
C#C[C@]1(O)C=C[C@H]2[C@@H]3CCC4=CC(=O)CC[C@@H]4[C@H]3CC[C@@]21CC	-80.9
C#C[C@]1(O)CC[C@H]2[C@@H]3CCC4=CC(=O)CC[C@]4(C)[C@H]3CC[C@@]21C	i
COCCNC(=O)C[C@H]1C[C@@H]2CN(Cc3ccncc3)C[C@H]2O1	i
Cc1nc(CC(=O)N2CCN(Cc3ccco3)C(CCO)C2)cs1 (stereo not given)	i
CC(C)[C@]12O[C@H]1[C@@H]1O[C@]13[C@]1(O[C@H]1C[C@H]1C4=C(CC[C@@]13C)C(=O)OC4)[C@@H]2O	-83
O=C(NC1CCCC1)c1cc2cccnc2n(Cc2ccc(F)cc2)c1=O	i
Cc1cc(NC(=O)c2c(O)c3cccnc3n(Cc3ccccc3)c2=O)ccc1F	i
Cc1nc(SCC(=O)N2C[C@H]3C[C@@H](C2)c2cccc(=O)n2C3)n[nH]1	i
Cc1oncc1C(=O)N1CCC2(CC1)COCCN2CCN(C)C	i
CCCCC(CC)COC(=O)c1ccccc1C(=O)OCC(CC)CCCC (stereo not given)	i
CC(CCc1ccccc1)NC(=O)c1cc2cccnc2n(Cc2ccccc2)c1=O (stereo not given)	i
CCN1CCN(C)C2(CCN(c3ccc(C)nn3)CC2)C1=O	i
O=C1/C(=C/c2ccccc2)C[C@@]2(O)C3Cc4ccc(O)c5c4[C@@]2(CCN3CC2CC2)[C@H]1O5	-76!
SMILES	Tg IFNy HTS
O=C(Nc1ccc(Cl)cc1)c1c(O)c2cccnc2n(Cc2ccccc2)c1=O	i
NC(=O)CN1C[C@H](O)CC1=O	i
COc1cccc(NC(=O)c2cc3cccnc3n(Cc3ccccc3F)c2=O)c1	i
Cc1ccc(CN2CCCC3(CC(Oc4cccnc4)CO3)C2)o1 (stereo not given)	i
CC(NC(=O)c1cc2cccnc2n(Cc2ccc(F)cc2)c1=O)c1ccccc1 (stereo not given)	-115
CC(=O)c1cccc(CN2CCN(Cc3cccc(F)c3)CC2)c1	i
Cc1oncc1C(=O)N1CCC2(CC1)C(=O)N(C)CCN2C	i
Cc1ccc(NC(=O)c2c(O)c3cccnc3n(Cc3ccccc3)c2=O)c(F)c1	i
CN1CC2(CCN(Cc3cccnc3)CC2)CC1COCC1CC1 (stereo not given)	i
O=C(CCN1CCC(c2cccc(O)c2)CC1)Nc1cccnc1	i
O=C(Nc1ccc2c(c1)OCO2)c1c(O)c2cccnc2n(Cc2ccccc2)c1=O	i
CC(C)N1C[C@H]2C[C@H](CC(=O)NCc3cccnc3)O[C@@H]2C1	i
O=C(/C=C/c1ccc(Cl)cc1)C1C(=O)NC23CCCCC2C1c1ccccc1O3 (stereo not given)	i
COC(=O)c1ccccc1NC(=O)c1cc2cccnc2n(Cc2ccccc2F)c1=O	i
CN(C)C(=O)Oc1c(-c2ccccc2)cn(Cc2ccccc2)c(=O)c1-c1ccccc1	-84
CCS(=O)(=O)N1CCC2(CCCN(Cc3ccccn3)C2)C1 (stereo not given)	i
c1ccc(CN2CC[C@@H](OCc3ccccn3)[C@@H]3OCC[C@H]32)cc1	i
Cc1[nH]cnc1-c1nccn1CCc1cnc[nH]1	i
O=C(Nc1ccccc1)c1cc2cccnc2n(Cc2ccc(Cl)cc2)c1=O	i
CN(C)C(=O)[C@@H]1CC[C@H]2[C@H](CCN2CC2CC2)O1	i
Cn1nccc1CN1CC[C@@H]2OCCN(Cc3cccnc3)[C@@H]2C1	i
C[C@]12CC[C@H](O)C[C@H]1CC[C@@H]1[C@@H]2CC[C@]2(C)[C@@H](C3=CC(=O)OC3)CC[C@]12O	-85
CC(=O)OCC(=O)[C@H]1CC[C@H]2[C@@H]3CC[C@H]4C[C@H](O)CC[C@]4(C)[C@H]3C(=O)C[C@]12C	i
O=C(NCCCN1CCCC1=O)c1cc2cccnc2n(Cc2ccccc2)c1=O	i
CCN1C[C@H]2[C@@H](OC)CCN(C(=O)c3cc(C4CC4)on3)[C@H]2C1	i
